Results on 12 compounds are retold here after PubChem BioAssay (NCATS).

Inconclusive results are not listed. A number with no mark means an inactive call. Active and inactive are the calls of the source. The call rests on the fitted dose curve; in most records, active means well fitted curve in the direction sought with a large enough effect; inconclusive means small, poorly fitted or top-dose-only effect, or another doubt; inactive means no such curve, though single readings can be large; an effect the other way counts as inactive or inconclusive.

For assay [1], the system named is MKL-2. In words: qHTS assay to identify novel small-molecules to repurpose for Merkel cell carcinoma treatment (AID 1296009). Further: nearly all actives have a fitted effect of over 60% in size. Further: potency means the concentration at half of the fitted maximal effect. The following applies: MCC and control cell lines, CellTiter-Glo viability, 72 h; series mostly up to 46 µM. In short, it runs like this:
(§1)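 Cells were treated for 72 hr at 37 degree celsius with compounds in 8- or 11-point dose response. Viability was read by CellTiter-Glo luminescence, normalized to no-cell (cytotoxicity) and DMSO controls.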
In general terms: Quantitative high-throughput screening tests each substance at several concentrations.

Assay [2] has as its system MKL-1. The assay is described as above. Conditions: MCC and control cell lines, CellTiter-Glo viability, 72 h; series mostly up to 46 µM. Summed up: as §1
On the technique in general: ATP-based viability assays read luminescence as a measure of living cells.

Assay [3] has as its system CASKI. As to the kind of experiment: Primary qHTS to identify gynecologic anti-cancer compounds using libraries of approved drugs and bioactive compounds (AID 1345084). Further: nearly all actives have a fitted effect of over 55% in size. Further: potency means the concentration at half of the fitted maximal effect. The following applies: Gynecologic cancer cell panel viability, ATPlite luminescence, 48 h; series mostly up to 57.5 µM. Summed up: (§2)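 Cytotoxicity screen measuring ATP content by luciferase luminescence. Each compound is applied at five concentrations for 48 h at 37 C with 5% CO2.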

Assay [4] relates to Hek293T. The description is as above. The following applies: Gynecologic cancer cell panel viability, ATPlite luminescence, 48 h, control line for the selectivity index; series mostly up to 57.5 µM. Summed up:
as §2

Assay [5] relates to JEG-3. The assay is described as above. The following applies: Gynecologic cancer cell panel viability, ATPlite luminescence, 48 h; series mostly up to 57.5 µM. In short, it runs like this:
as §2

The test system of assay [6] is PA-1. Described as above. The following applies: Gynecologic cancer cell panel viability, ATPlite luminescence, 48 h; series mostly up to 57.5 µM. Summed up: as §2
The test system of assay [7] is Tov112D. The description is as above. The following applies: Gynecologic cancer cell panel viability, ATPlite luminescence, 48 h; series mostly up to 57.5 µM. Summed up:
as §2

Assay [8] relates to C33A. The description is as above. Conditions: Gynecologic cancer cell panel viability, ATPlite luminescence, 48 h; series mostly up to 57.5 µM. Summed up:
as §2

Assay [9] relates to Es-2. Described as above. The following applies: Gynecologic cancer cell panel viability, ATPlite luminescence, 48 h; series mostly up to 57.5 µM. Summed up: as §2
In assay [10] the test system is HeLa. Described as above. Conditions: Gynecologic cancer cell panel viability, ATPlite luminescence, 48 h; series mostly up to 57.5 µM. Summed up:
as §2

In assay [11] the test system is OV90. The description is as above. Conditions: Gynecologic cancer cell panel viability, ATPlite luminescence, 48 h; series mostly up to 57.5 µM. In short, it runs like this:
as §2

The test system of assay [12] is SKOV3. The assay is described as above. The following applies: Gynecologic cancer cell panel viability, ATPlite luminescence, 48 h; series mostly up to 57.5 µM. Summed up:
as §2

For assay [13], the system named is Tov-21-G. The assay is described as above. The following applies: Gynecologic cancer cell panel viability, ATPlite luminescence, 48 h; series mostly up to 57.5 µM. In short, it runs like this: as §2
In assay [14] the test system is UISO. As to the kind of experiment: qHTS assay to identify novel small-molecules to repurpose for Merkel cell carcinoma treatment (AID 1296009). Further: nearly all actives have a fitted effect of over 60% in size. Further: potency means the concentration at half of the fitted maximal effect. The following applies: MCC and control cell lines, CellTiter-Glo viability, 72 h; series mostly up to 46 µM. In short, it runs like this: as §1
Assay [15] concerns WaGa. The description is as above. The following applies: MCC and control cell lines, CellTiter-Glo viability, 72 h; series mostly up to 46 µM. In short, it runs like this:
as §1

Assay [16] in a line: qHTS assay to identify inhibitors of the type 1 interferon - major histocompatibility complex class I in skeletal muscle: Counter screen cell viability and HiBit confirmation (AID 1347412). Further: potency means the concentration at half of the fitted maximal effect. On all read-outs here: nearly all actives have a fitted effect of over 60% in size. The following applies: iHSKM muscle cells + IFN-b, HiBiT or CellTiter-Glo, 24 h; for activity change, negative = inhibition: at 45.9 µM (top of the series). Summed up: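 CRISPR HLA-B*08:01-HiBit immortalized human myoblasts (C25cl48) stimulated with 4 ng/ml IFN-beta and compounds (12-point 1:3, top 46 uM final) for 24 h at 37 C. Duplicate plates read by HiBit lytic luminescence or CellTiter Glo ATP.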

Assay [17] in a line: Drug repurposing screens with cells derived from glioblastoma tumor samples (AID 1345199). Further: nearly all actives have a fitted effect of over 40% in size. Conditions: GBM patient neurospheres viability, ATP luminescence, 48 h. In short, it runs like this:
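Four patient lines of CD133+ GBM neurospheres were screened at several concentrations; hits were retested in those lines plus three slower-growing GBM lines, using 48-hour treatment and ATP-based viability.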

The test system of assay [18] is NIH3T3. In words: qHTS assay to identify novel small-molecules to repurpose for Merkel cell carcinoma treatment (AID 1296009). Further: nearly all actives have a fitted effect of over 60% in size. Further: potency means the concentration at half of the fitted maximal effect. The following applies: MCC and control cell lines, CellTiter-Glo viability, 72 h; at 44.8 µM (top of the series) unless noted. Summed up:
as §1

The mark [19] stands for this setting: at 45.9 µM (top of the series), tumour line B.
The mark [20] stands for this setting: at 45.9 µM (top of the series), tumour line D.
The mark [21] stands for this setting: at 46 µM (top of the series), tumour line A.
The mark [22] stands for this setting: at 46.1 µM (top of the series), tumour line C.
On the % scale 0 is the no-effect control and ±100 the full control effect.

Consider `O=C(NCc1ccncc1)C12C[C@H]3C[C@@H](C1)CC(c1ccc(Cl)cc1)(C3)C2`, for which the Potency result in assay [1] was “inactive”.
For `NC(=O)c1ccc2nc(-c3ccc(Oc4ccc(Cl)cc4)cc3)[nH]c2c1`, the Potency entry in assay [2], in assay [3], in assay [4], in [5] and in [7] was “inactive” throughout. In addition, in assay [6], the Potency was 15.8 µM (active).
With `NC(=O)c1cccc(-c2cc(Nc3ccc(OC(F)(F)F)cc3)ncn2)c1`, the Potency result in assay [2], in assay [8], in assay [3], in assay [9], in assay [10] and in [4] was “inactive” each time. The Potency entry in [5], in assay [11], in [6], in assay [12], in [13] and in [7] was “inactive” in each case.
For `c1ccc2c(Cc3c[nH]c4ccccc34)c[nH]c2c1`, the Potency entry in assay [2] and in assay [15] was “inactive” throughout. In addition, the Potency in assay [14] is 0.469 µM (active).
For `O=C(Nc1ccccc1-c1cn2c(CN3CCNCC3)csc2n1)c1cnc2ccccc2n1`, the Potency entry in [15], in assay [8], in [3], in [9], in assay [10] and in assay [4] was “inactive” throughout. The Potency entry in assay [5], in assay [11], in assay [6], in assay [12], in [13] and in [7] was “inactive” throughout. The Potency in assay [16] (HiBiT) was 11.1 µM (active); in assay [16] (Viability) it was 15.7 µM (active).
Turning to `N#C[C@H]1C[C@H]2C[C@@H]2N1C(=O)[C@@H](N)C12CC3CC(CC(O)(C3)C1)C2`, the activity, negative = cell killing in [17] (setting [19]) is -2.78%; in assay [17] (setting [20]), -16.4%; in [17] (setting [21]), -21.1%; in [17] (setting [22]), 4.9%.
Taken in the same sequence, the figures for `NC[C@@H]1O[C@@H](O[C@H]2[C@@H](O)[C@H](O[C@@H]3[C@@H](O)[C@@H](N)C[C@H](N)[C@H]3O[C@H]3O[C@H](CN)[C@@H](O)[C@@H](O)[C@H]3N)O[C@H]2CO)[C@H](N)[C@@H](O)[C@@H]1O` were 5.16%, 4.28%, -29.1% and 9.32%.
Turning to `O=C(O)c1c(Cl)c(Cl)c(Cl)c(Cl)c1-c1c2cc(I)c(=O)c(I)c-2oc2c(I)c(O)c(I)cc12`, the Potency result in assay [14] was “inactive”. Also, the activity, negative = cell killing in assay [17] (setting [22]) was -28.5%.
Regarding `CC(=O)O[C@]1(C(C)=O)CC[C@@H]2[C@@H]3C[C@H](C)C4=CC(=O)CC[C@]4(C)[C@H]3CC[C@@]21C`, the Potency result in assay [14] was “inactive”.
Turning to `Oc1ccc(C2CCN(c3ccnc4ccccc34)CC2)cc1O`, the Potency entry in assay [14] is “inactive”. Further, the activity change, negative = inhibition in [16] (Viability) was -0.0528%.
Regarding `CNC1CCC(N(Cc2cccc(-c3ccncc3)c2)C(=O)c2sc3c(F)ccc(F)c3c2Cl)CC1` (centres undefined), the Potency result in assay [15], in assay [8], in assay [3], in assay [10], in assay [5] and in assay [12] was “inactive” throughout. For the same compound, the Potency result in assay [7] was “inactive”. Moreover, the activity change, negative = inhibition in [16] (HiBiT) was -27.3%.
`CC(C)[C@H](CO)Nc1nc(Nc2ccc(C(=O)O)c(Cl)c2)c2ncn(C(C)C)c2n1`: the outcome in assay [18] was “inactive [at 17.4 µM]”. The Potency result in assay [8], in assay [3], in assay [9], in assay [10], in assay [4] and in assay [5] was “inactive” in each case. For the same compound, the Potency result in assay [11], in assay [6], in assay [12], in assay [13] and in [7] was “inactive” each time.
